# From PubChem BioAssay (Tox21)
# Values joined by “and” are separate entries in the source; they are usually repeats but may differ in a detail not shown here. Equal entries are not always repeated. Values without a mark were called inactive. Results filed as inconclusive are left out. A call without a number means that no potency is given here. The source holds several records for some structures; these can differ, active in one and inactive in another. Active and inactive are the calls of the source. Unless noted, calls follow the shape of the dose curve; as a rule, active = well fitted curve in the direction sought with a large enough effect in the repeat runs; inconclusive = weak or mixed curves; inactive = no such curve, though single readings can be large; an effect the other way counts as inactive or inconclusive.
# Key:
# [1] = qHTS assay to identify small molecule antagonists of the glucocorticoid receptor (GR) signaling pathway - cell viability counter screen (AID 720693); also: nearly all actives have a fitted effect of over 55% in size; also: potency is read from the fitted curve at half-maximal effect
# [2] = qHTS assay for identifying genotoxic compounds that show differential cytotoxicity against isogenic chicken DT40 cell lines with known DNA damage response pathways - wild type cell line (AID 743012); also: nearly all actives have a fitted effect of over 60% in size; also: potency is read from the fitted curve at half-maximal effect
# Method in brief: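 Viability by ATP luminescence (CellTiter-Glo, 30 min RT) after 40 h compound treatment at 37 C/5% CO2, using 300 parental DNA repair-proficient DT40 cells per well.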
# [3] = qHTS assay for identifying genotoxic compounds that show differential cytotoxicity against isogenic chicken DT40 cell lines with known DNA damage response pathways - Rad54/Ku70 mutant cell line (AID 743015); also: nearly all actives have a fitted effect of over 60% in size; also: potency is read from the fitted curve at half-maximal effect
# [4] = qHTS assay to identify small molecule antagonists of the androgen receptor (AR) signaling pathway - cell viability counter screen (AID 743033; also: nearly all actives have a fitted effect of over 45% in size)
# [5] = biological target: Androgen receptor (Homo sapiens) (UniProt P10275); test: qHTS assay to identify small molecule antagonists of the androgen receptor (AR) signaling pathway (AID 743035; active = well fitted inhibition curve with a large enough effect in the signal ratio in the repeat runs, not every such curve was filed as active; the % refers to the signal ratio)
# Androgen receptor (Homo sapiens), sequence (P10275 whole entry, looked up): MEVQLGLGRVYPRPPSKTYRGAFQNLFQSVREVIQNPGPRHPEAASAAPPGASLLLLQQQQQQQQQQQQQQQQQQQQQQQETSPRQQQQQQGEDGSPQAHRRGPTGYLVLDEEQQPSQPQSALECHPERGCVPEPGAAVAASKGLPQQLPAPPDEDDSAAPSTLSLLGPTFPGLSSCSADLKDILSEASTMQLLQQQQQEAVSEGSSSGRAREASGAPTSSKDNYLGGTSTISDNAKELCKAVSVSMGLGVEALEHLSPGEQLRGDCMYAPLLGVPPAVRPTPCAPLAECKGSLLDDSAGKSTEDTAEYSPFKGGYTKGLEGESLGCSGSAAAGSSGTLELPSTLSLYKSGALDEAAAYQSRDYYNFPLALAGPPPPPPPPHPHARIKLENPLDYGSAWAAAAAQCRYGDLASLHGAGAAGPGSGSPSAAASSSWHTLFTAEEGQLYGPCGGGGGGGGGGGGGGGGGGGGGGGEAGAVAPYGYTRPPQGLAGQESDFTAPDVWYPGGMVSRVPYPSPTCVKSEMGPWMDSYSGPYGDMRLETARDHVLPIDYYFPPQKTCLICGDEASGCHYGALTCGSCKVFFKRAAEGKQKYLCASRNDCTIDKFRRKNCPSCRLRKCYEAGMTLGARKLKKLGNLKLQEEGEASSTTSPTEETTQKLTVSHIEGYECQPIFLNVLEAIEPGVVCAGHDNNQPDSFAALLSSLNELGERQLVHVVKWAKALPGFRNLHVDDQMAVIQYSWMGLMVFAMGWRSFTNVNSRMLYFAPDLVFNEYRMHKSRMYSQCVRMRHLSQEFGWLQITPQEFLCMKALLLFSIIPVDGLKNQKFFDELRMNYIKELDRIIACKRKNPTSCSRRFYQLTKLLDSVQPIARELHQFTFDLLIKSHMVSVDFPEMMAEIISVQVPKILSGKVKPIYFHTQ
# Method in brief: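 Antagonist mode: AR-bla HEK293 cells co-treated with test compounds and agonist R1881 for 16 h at 37C, 5% CO2. Beta-lactamase activity read as FRET fluorescence after 2 h room-temperature substrate loading.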
# [6] = biological target: Androgen receptor (Homo sapiens) (UniProt P10275); test: qHTS assay to identify small molecule agonists of the androgen receptor (AR) signaling pathway (AID 743036; active = well fitted activation curve with a large enough effect in the signal ratio in the repeat runs, with a control signal flat, not every such curve was filed as active; the % refers to the signal ratio)
# Method in brief: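 In this Tox21 qHTS, 2,000 HEK293 AR-bla cells per well were incubated with compounds for 16 h at 37C and 5% CO2. Fluorescence intensity was recorded 2 h after adding LiveBLAzer B/G FRET substrate at room temperature.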
# [7] = biological target: Androgen receptor (Homo sapiens) (UniProt P10275); test: qHTS assay to identify small molecule agonists of the androgen receptor (AR) signaling pathway using the MDA cell line (AID 743040; also: nearly all actives have a fitted effect of over 20% in size)
# Method in brief: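 Stable MMTV-luciferase reporter in MDA-kb2 cells; note the promoter carries GR as well as AR response elements. 16 h compound treatment, 37C, 0% CO2; ONE-Glo luminescence endpoint.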
# [8] = qHTS assay to identify small molecule antagonists of the androgen receptor (AR) signaling pathway using the MDA cell line - cell viability counter screen (AID 743041; also: nearly all actives have a fitted effect of over 45% in size; also: potency is read from the fitted curve at half-maximal effect)
# Method in brief: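 Using the breast carcinoma line MDA-kb2 AR-luc, test chemicals were co-incubated with R1881 for 16 h; CellTiter-Fluor reagent, added at 15.5 h, provided a fluorescence measure of live cells.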
# [9] = biological target: Androgen receptor (Homo sapiens) (UniProt P10275); test: qHTS assay to identify small molecule antagonists of the androgen receptor (AR) signaling pathway using the MDA cell line (AID 743042; also: nearly all actives have a fitted effect of over 55% in size; also: potency is read from the fitted curve at half-maximal effect)
# Method in brief: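 Antagonist mode: compounds plus R1881 agonist added to MDA-kb2 AR-luc cells, incubated 16 h at 37C. Luciferase reporter luminescence quantified, with multiplexed CellTiter-Fluor readout for cell viability.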
# [10] = qHTS assay to identify small molecule antagonists of the thyroid receptor (TR) signaling pathway - cell viability counter screen (AID 743064); also: nearly all actives have a fitted effect of over 50% in size; also: potency is read from the fitted curve at half-maximal effect
# Method in brief: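 Counter screen for cytotoxicity: compound plus T3 (1 nM final) on GH3.TRE-Luc cells, 23.5 h at 37 °C, then fluorescence viability readout with CellTiter-Fluor.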
# [11] = qHTS assay to identify small molecule antagonists of the thyroid receptor (TR) signaling pathway (AID 743065); also: nearly all actives have a fitted effect of over 55% in size; also: potency is read from the fitted curve at half-maximal effect
# Method in brief: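 Antagonism measured as loss of luciferase signal in GH3 cells stably carrying a TRE-luciferase reporter, co-treated with compound and T3 (1 nM final) for 23.5 h at 37 C. Viability was read in the same well by CellTiter-Fluor.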
# [12] = tested on: thyroid hormone receptor (rat, GH3 cells); test: qHTS assay to identify small molecule agonists of the thyroid receptor (TR) signaling pathway (AID 743066; calls by dose curve)
# [13] = biological target: Estrogen receptor (Homo sapiens) (UniProt P03372); test: qHTS assay to identify small molecule antagonists of the estrogen receptor alpha (ER-alpha) signaling pathway (AID 743069; active = well fitted curve in the direction sought with a large enough effect in the signal ratio in the repeat runs, not every such curve was filed as active; the % refers to the signal ratio)
# Estrogen receptor (Homo sapiens), sequence (P03372 whole entry, looked up): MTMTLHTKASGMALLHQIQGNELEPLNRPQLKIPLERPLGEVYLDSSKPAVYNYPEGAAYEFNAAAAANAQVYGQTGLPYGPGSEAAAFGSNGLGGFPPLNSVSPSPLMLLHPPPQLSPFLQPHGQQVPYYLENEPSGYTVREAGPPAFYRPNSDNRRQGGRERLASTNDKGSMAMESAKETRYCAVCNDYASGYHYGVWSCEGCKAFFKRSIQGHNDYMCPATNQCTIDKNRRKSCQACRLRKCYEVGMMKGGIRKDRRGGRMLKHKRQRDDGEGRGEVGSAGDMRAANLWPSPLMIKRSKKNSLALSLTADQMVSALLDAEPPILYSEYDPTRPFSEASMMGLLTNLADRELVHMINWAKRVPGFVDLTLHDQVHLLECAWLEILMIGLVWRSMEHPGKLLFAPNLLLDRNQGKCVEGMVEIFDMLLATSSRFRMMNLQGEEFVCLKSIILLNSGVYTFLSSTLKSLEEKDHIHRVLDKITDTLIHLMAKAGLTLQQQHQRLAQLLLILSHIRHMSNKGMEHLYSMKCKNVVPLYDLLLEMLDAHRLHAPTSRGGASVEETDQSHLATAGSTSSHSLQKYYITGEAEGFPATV
# Method in brief: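 Fluorescence intensity from a beta-lactamase FRET substrate served as the read-out. Cells: HEK293 with stably integrated ER-alpha-UAS-bla reporter. Agonist 17beta-estradiol was co-added with compounds; incubation 18 hr at 37C, substrate 2 hr at room temperature.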
# [14] = qHTS assay to identify small molecule antagonists of the estrogen receptor alpha (ER-alpha) signaling pathway - cell viability counter screen (AID 743074; calls by dose curve; also: nearly all actives have a fitted effect of over 45% in size)
# [15] = biological target: Estrogen receptor (Homo sapiens) (UniProt P03372); test: qHTS assay to identify small molecule agonists of the estrogen receptor alpha (ER-alpha) signaling pathway (AID 743075; calls by dose curve)
# [16] = biological target: Estrogen receptor (Homo sapiens) (UniProt P03372); test: qHTS assay to identify small molecule agonists of the estrogen receptor alpha (ER-alpha) signaling pathway using the BG1 cell line (AID 743079); also: nearly all actives have a fitted effect of over 20% in size; also: potency is read from the fitted curve at half-maximal effect
# [17] = qHTS assay to identify small molecule antagonists of the estrogen receptor alpha (ER-alpha) signaling pathway using the BG1 cell line (AID 743080; calls by dose curve;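 also: BG1 cells stimulated with 17beta-estradiol alongside compound; nearly all actives have a fitted effect of over 25% in size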; also: potency is read from the fitted curve at half-maximal effect; as to activity change, negative = inhibition: series mostly up to about 70 µM)
# Method in brief: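 Luciferase inhibition measured with ONE-Glo after 30 min at RT in BG1Luc4E2 cells given test compounds and 17beta-estradiol for 21.5 h at 37 C; CellTiter-Fluor viability read in the same wells beforehand.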
# [18] = qHTS assay to identify small molecule antagonists of the estrogen receptor alpha (ER-alpha) signaling pathway using the BG1 cell line - cell viability counter screen (AID 743081);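 also: compound given together with 17beta-estradiol as the ER stimulus; nearly all actives have a fitted effect of over 45% in size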; also: potency is read from the fitted curve at half-maximal effect; as to activity change, negative = cytotoxicity: series mostly up to about 70 µM
# Aromatase (Homo sapiens) = Aromatase (Homo sapiens) (UniProt P11511); test: qHTS assay to identify aromatase inhibitors (AID 743083); also: nearly all actives have a fitted effect of over 55% in size; also: potency is read from the fitted curve at half-maximal effect
# Aromatase (Homo sapiens), sequence (P11511 whole entry, looked up): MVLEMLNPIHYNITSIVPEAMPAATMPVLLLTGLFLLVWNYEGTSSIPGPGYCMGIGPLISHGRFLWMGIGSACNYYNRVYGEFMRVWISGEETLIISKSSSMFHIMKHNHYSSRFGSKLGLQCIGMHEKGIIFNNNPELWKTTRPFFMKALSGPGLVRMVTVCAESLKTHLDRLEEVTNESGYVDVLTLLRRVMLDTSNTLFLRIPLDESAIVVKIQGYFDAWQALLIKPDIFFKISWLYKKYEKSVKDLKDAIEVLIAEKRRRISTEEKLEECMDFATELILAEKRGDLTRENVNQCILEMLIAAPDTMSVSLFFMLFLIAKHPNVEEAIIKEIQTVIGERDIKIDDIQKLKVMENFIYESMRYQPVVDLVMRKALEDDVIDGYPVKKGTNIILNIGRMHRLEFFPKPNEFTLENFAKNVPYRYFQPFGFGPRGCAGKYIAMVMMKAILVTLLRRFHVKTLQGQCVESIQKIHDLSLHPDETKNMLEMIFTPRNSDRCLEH
# [19] = qHTS assay for identifying genotoxic compounds that show differential cytotoxicity against isogenic chicken DT40 cell lines with known DNA damage response pathways - Rev3 mutant cell line (AID 743014); also: nearly all actives have a fitted effect of over 55% in size; also: potency is read from the fitted curve at half-maximal effect
smiles,measurement,setting,value
CCCC1CCOC(C)S1 (stereo not drawn),Potency,[1],inactive
same,Potency,[2],inactive
same,Potency,[3],inactive
same,Potency,[4],inactive
same,Potency,[5],inactive
same,outcome,[6],inactive
same,outcome,[7],inactive
same,Potency,[8],inactive
same,Potency,[9],inactive
same,Potency,[10],inactive
same,Potency,[11],inactive
same,outcome,[12],inactive
same,Potency,[13],inactive
same,outcome,[14],inactive
same,Potency,[15],inactive
same,Potency,[16],inactive
same,Potency,[17],inactive
same,Potency,[18],inactive
same,Potency,Aromatase (Homo sapiens),inactive
CC1=CC(=C(c2ccc(N)cc2)c2ccc(N)cc2)C=CC1=N,Potency,[1],inactive
same,Potency,[2],5.31 µM (active)
same,Potency,[19],5.96 µM (active) and 3.1 µM (active)
same,Potency,[3],5.96 µM (active)
same,Potency,[8],7.5 µM (active)
same,Potency,[10],13.3 µM (active)
same,Potency,[11],10.6 µM (active)
same,activation,[12],-3.23% [at 8.08 µM]
same,Potency,[15],inactive
same,activation,[16],1.34% [at 8.47 µM]
same,"activity change, negative = inhibition",[17],-25% [at 8.47 µM]
same,Potency,[18],11.9 µM (active)
same,"activity change, negative = cytotoxicity",[18],-20.8% [at 8.47 µM]
same,Potency,Aromatase (Homo sapiens),8.41 µM (active)
O=S(=O)(O)c1cc(Cl)c(Cl)cc1Cl,Potency,[1],inactive
same,Potency,[2],inactive
same,Potency,[3],inactive
same,Potency,[4],inactive
same,outcome,[6],inactive
same,outcome,[7],inactive
same,Potency,[8],inactive
same,Potency,[9],inactive
same,Potency,[10],inactive
same,Potency,[13],inactive
same,outcome,[14],inactive
same,Potency,[15],inactive
same,Potency,[16],inactive
same,Potency,[17],inactive
same,Potency,[18],inactive
same,Potency,Aromatase (Homo sapiens),inactive
Cc1ccc2c(Cl)cc(Cl)c(O)c2n1,Potency,[1],23.9 µM (active)
same,Potency,[2],1.88 µM (active)
same,Potency,[19],2.37 µM (active)
same,Potency,[3],1.88 µM (active)
same,outcome,[7],inactive
same,Potency,[8],9.44 µM (active)
same,Potency,[9],2.66 µM (active)
same,Potency,[10],1.19 µM (active)
same,Potency,[11],1.68 µM (active)
same,Potency,[17],9.44 µM (active)
same,Potency,Aromatase (Homo sapiens),13.3 µM (active)
c1ccc(CCNc2nc(-c3ccccc3)cs2)cc1,Potency,[1],inactive
same,Potency,[2],29.8 µM (active)
same,Potency,[19],29.8 µM (active)
same,Potency,[3],33.5 µM (active)
same,Potency,[8],inactive
same,Potency,[10],inactive
same,Potency,[11],inactive
same,outcome,[12],inactive
same,Potency,[15],inactive
same,Potency,[16],0.944 µM (active)
same,Potency,[18],inactive
same,Potency,Aromatase (Homo sapiens),inactive
CCCCCCCCCC(C)C=O (stereo not drawn),Potency,[1],inactive
same,Potency,[2],inactive
same,Potency,[19],inactive
same,Potency,[3],inactive
same,Potency,[4],inactive
same,Potency,[10],inactive
same,outcome,[12],inactive
same,outcome,[14],inactive
same,Potency,[18],inactive
same,Potency,Aromatase (Homo sapiens),inactive
O=C1c2ccccc2C(=O)c2c1ccc(O)c2O,Potency,[1],inactive
same,Potency,[2],inactive
same,Potency,[19],inactive
same,Potency,[3],inactive
same,Potency,[4],inactive
same,Potency,[10],inactive
same,Potency,[11],inactive
same,outcome,[12],inactive
same,outcome,[14],inactive
same,Potency,[18],inactive
same,Potency,Aromatase (Homo sapiens),inactive
C(/C=C/C=C/Nc1ccccc1)=Nc1ccccc1,Potency,[1],inactive
same,Potency,[2],inactive
same,Potency,[19],inactive
same,Potency,[4],inactive
same,Potency,[8],inactive
same,Potency,[10],inactive
same,outcome,[14],inactive
same,Potency,[15],inactive
same,Potency,[16],inactive
same,Potency,[17],inactive
same,Potency,[18],inactive
same,Potency,Aromatase (Homo sapiens),inactive
Nc1ncnc2c1ncn2[C@@H]1O[C@H](CO)[C@@H](O)[C@H]1O,Potency,[1],inactive
same,Potency,[2],inactive
same,Potency,[19],inactive
same,Potency,[8],inactive
same,Potency,[10],inactive
same,Potency,[13],inactive
same,outcome,[14],inactive
same,Potency,[15],inactive
same,Potency,[16],inactive
same,Potency,[17],inactive
same,Potency,[18],inactive
same,Potency,Aromatase (Homo sapiens),inactive
CC(C)CC(C)(C)C,Potency,[1],inactive
same,Potency,[2],inactive
same,Potency,[19],inactive
same,Potency,[3],inactive
same,Potency,[8],inactive
same,Potency,[10],inactive
same,Potency,[11],inactive
same,outcome,[12],inactive
same,Potency,[13],inactive
same,outcome,[14],inactive
same,Potency,[15],inactive
same,Potency,[16],inactive
same,Potency,[17],inactive
same,Potency,[18],inactive
same,Potency,Aromatase (Homo sapiens),inactive
C[C@@H](O)[C@H]1C(=O)N2C(C(=O)O)=C(S[C@@H]3CN[C@H](CNS(N)(=O)=O)C3)[C@H](C)[C@H]12,Potency,[1],inactive
same,Potency,[2],inactive
same,Potency,[3],inactive
same,Potency,[4],inactive
same,Potency,[8],inactive
same,Potency,[10],inactive
same,Potency,[11],inactive
same,outcome,[12],inactive
same,Potency,[13],inactive
same,outcome,[14],inactive
same,Potency,[15],inactive
same,Potency,[17],inactive
same,Potency,[18],inactive
same,Potency,Aromatase (Homo sapiens),inactive
COc1cccc([C@H](O)C2CCN(CCc3ccc(F)cc3)CC2)c1OC,Potency,[1],inactive
same,Potency,[2],27.3 µM (active)
same,Potency,[19],1.72 µM (active)
same,Potency,[3],4.33 µM (active)
same,Potency,[4],inactive
same,outcome,[12],inactive
same,outcome,[14],inactive
same,Potency,[15],inactive
same,Potency,[16],inactive
same,Potency,[17],inactive
same,Potency,[18],inactive
same,Potency,Aromatase (Homo sapiens),inactive
Cc1cc(C)n(CO)n1,Potency,[1],inactive
same,Potency,[2],inactive
same,Potency,[19],inactive
same,Potency,[3],inactive
same,Potency,[4],inactive
same,Potency,[10],inactive
same,Potency,[11],inactive
same,Potency,[13],inactive
same,outcome,[14],inactive
same,Potency,[15],inactive
same,Potency,[16],inactive
same,Potency,[17],inactive
same,Potency,[18],inactive
same,Potency,Aromatase (Homo sapiens),inactive
CCc1cnc(C(=O)O)c(C(=O)O)c1,Potency,[1],inactive
same,Potency,[2],inactive
same,Potency,[3],inactive
same,Potency,[4],inactive
same,Potency,[8],inactive
same,Potency,[10],inactive
same,Potency,[11],inactive
same,outcome,[12],inactive
same,outcome,[14],inactive
same,Potency,[15],inactive
same,Potency,[16],inactive
same,Potency,[17],inactive
same,Potency,[18],inactive
same,Potency,Aromatase (Homo sapiens),inactive
CC/C=C/CCO,Potency,[1],inactive
same,Potency,[2],inactive
same,Potency,[3],inactive
same,Potency,[4],inactive
same,Potency,[8],inactive
same,Potency,[10],inactive
same,Potency,[11],inactive
same,outcome,[12],inactive
same,outcome,[14],inactive
same,Potency,[18],inactive
COc1cc(CNC(=O)CCCC/C=C/C(C)C)ccc1O,Potency,[1],inactive
same,Potency,[2],inactive
same,Potency,[19],inactive
same,Potency,[3],inactive
same,Potency,[4],inactive
same,Potency,[10],inactive
same,outcome,[12],inactive
same,outcome,[14],inactive
same,Potency,[15],inactive
same,Potency,[16],inactive
same,Potency,[17],inactive
same,Potency,[18],inactive
